# Source: PubChem
# In the library only some 6.1% were active in any assay of this set; here they are far more common.
# D1 antagonist: Antagonist of Human D 1 Dopamine Receptor: qHTS; AID 504652, 2011; D(1A) dopamine receptor (Homo sapiens), P21728; activity change, negative = inhibition, % at 10 µM; HEK293 TREx D1 cells, calcium flux, dopamine EC80; active compounds read low; 3.2% of 360,000 active; in the data active = activity change below about -30%; also: % is scaled to controls: 0 for no effect and ±100 for the full control effect
#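 Tetracycline-induced HEK293 T-REx cells with force-coupled D1 receptor were loaded with a no-wash calcium dye. Compound was added after a 10 s baseline and read kinetically for 180 s; EC80 dopamine was then added and calcium flux followed another 180 s.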
# DRD3 antagonist: qHTS of D3 Dopamine Receptor Antagonist: qHTS; D3R cells, DiscoveRx beta-arrestin luminescence, antagonist mode; active compounds read low; max response, negative = inhibition, %; 2.5% of 360,000 active; AID 652054, 2013; in the data active = max response below about -50%; also: % is scaled to controls: 0 for no effect and ±100 for the full control effect
# Target sequence (P35462 whole entry, looked up): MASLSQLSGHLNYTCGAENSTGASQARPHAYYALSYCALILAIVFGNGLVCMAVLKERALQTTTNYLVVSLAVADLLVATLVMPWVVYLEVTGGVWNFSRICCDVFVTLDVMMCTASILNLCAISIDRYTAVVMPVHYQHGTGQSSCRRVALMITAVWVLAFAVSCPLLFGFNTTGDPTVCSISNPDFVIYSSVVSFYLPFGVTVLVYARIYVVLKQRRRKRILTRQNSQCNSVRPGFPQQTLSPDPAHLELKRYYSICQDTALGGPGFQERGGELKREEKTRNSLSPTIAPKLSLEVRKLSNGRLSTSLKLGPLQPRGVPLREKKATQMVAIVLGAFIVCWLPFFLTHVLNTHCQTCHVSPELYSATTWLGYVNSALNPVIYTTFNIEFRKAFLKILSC
#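 Cells expressing the human receptor were seeded at 1500 cells/well, incubated overnight at 37 degrees C in 5% CO2, then exposed to library compounds with dopamine controls for 90 minutes at 37 degrees C before luminescent detection.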
# DRD3 agonist: qHTS of D3 Dopamine Receptor Agonist: qHTS; D(3) dopamine receptor (Homo sapiens), P35462; D3R DiscoveRx beta-arrestin cells, luminescence, 90 min; max activation, %; 0.58% of 410,000 active; in the data active = max activation above about 30%; also: 0% is about no effect
#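 Agonist mode: compounds and dopamine controls were applied to plated cells for 90 min at 37 degrees C after an overnight attachment at 1500 cells/well. Luminescent read-out followed 30 - 60 minutes at room temperature with DiscoveRx detection reagent.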
# ERG Ets-DNA blk: qHTS for Small Molecule Inhibitors of the ERG Ets/DNA interaction | AID 624246, 2012 | 0.028% of 370,000 active | Potency, µM (series often up to 76.9 µM), for inactives: at the highest dose FP activity, negative = inhibition, hits mostly inhibitors | fluorescence polarization, His-ERG Ets domain / labelled DNA; active = well fitted inhibition curve with a large enough effect in the polarisation, with a control signal flat; the % refers to the polarisation;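 also: polarization taken with two DNA probes labelled with fluorescein and Texas red; potency is read from the fitted curve at half-maximal effect; % of control where 0% means no effect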
#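 His-tagged ERG Ets domain (1 uM in the protein solution; 300mM KCl, 50mM Tris-HCl, 1mM EDTA, 1mM DTT, pH 7.5) received compound, then a probe mix of 5 nM fluorescein-DNA and 100nM Texas-615-DNA. Fluorescence polarization was read for both dyes.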
# D1 agonist: Allosteric Agonists of the Human D1 Dopamine Receptor: qHTS; activation, % at 2 µM; AID 504660, 2011; 1% of 360,000 active; HEK293 T-REx D1 cells, calcium flux, agonist mode; D(1A) dopamine receptor (Homo sapiens), P21728; in the data active = activation above about 30%; also: 0% is about no effect
#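 Agonism was scored from calcium flux recorded over 180 s (1 read/s) after pintool compound addition, following a 10-cycle baseline. Cells were inducible force-coupled HEK293 TREx D1, plated overnight at 30 C and loaded with no-wash calcium dye.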
# D1 potentiator: Potentiators of Human D1 Dopamine Receptor: qHTS; HEK293 TREx D1 cells, calcium flux, dopamine EC20 potentiation; 0.036% of 360,000 active; potentiation, % at 10 µM; D(1A) dopamine receptor (Homo sapiens), P21728; in the data active = potentiation above about 30%; also: 0% is about no effect
# * hit, by the source's call; ? = inconclusive; / = no result given; ! = not active in a repeat.
SMILES,D1 antagonist,DRD3 antagonist,DRD3 agonist,ERG Ets-DNA blk,D1 agonist,D1 potentiator
C=C(C)COc1ccc(-c2[nH]ncc2-c2ccccc2OC)c(O)c1,-12,-63*,-3,-12%,7,-5
COc1ccc(C(=O)N2CCC(C(=O)NCc3ccccn3)CC2)cc1,-31*,10,4,10%,4,-12
CCOc1ccc2c(c1)-c1c(ssc1=S)C(C)(C)N2C(=O)CSC1=NCCS1,-6,?,-14,-10%,0,-2
COc1ccc([C@H]2[C@@H]3C=CCC[C@@]3(C)C(=O)N2Cc2ccccc2)cc1Cl,31,-55*,-21,-3%,2,5
CCOC(=O)C1(CCOC)CCN(Cc2ccncc2)CC1,2,9,-3,-4%,2,-4
COC(=O)CCSc1cc([N+](=O)[O-])cc2c1c(C1OCCO1)nn2-c1ccccc1,-36*,-8,-4,-2%,19,4
COC(=O)c1ccc(NC(=O)Nc2ccc(F)cc2)cc1,-36*,12,6,-3%,24,-10
Cc1ccc(NC(=O)Cn2c(=O)cnc3ccccc32)cc1S(=O)(=O)N1CCCCC1,-8,-4,-19,-18%,5,-6
Cc1ccc(-n2c(SCC3CCCCO3)nnc2-c2ccco2)cc1 (stereo unspecified),19,-26,-5,-5%,2,2
COc1ccc(CNCCC(c2ccccc2)c2ccc(OC(C)C)cc2)cc1OC (stereo unspecified),12,7,-24,1%,23,-7
COC(=O)c1ccc(OCC(O)CN2C(=O)c3ccccc3S2(=O)=O)cc1 (stereo unspecified),-40*,-9,5,11%,6,-2
COc1ccc(/C=N/Nc2ncnc3sc(C)c(C)c23)cc1,-9,-1,-11,13%,2,-5
COc1cccc2cc(C(=O)NCc3ccccc3Br)c(=O)oc12,6,1,0,16%,3,-2
CC(=O)N(/N=C1\Sc2ccccc2C1=O)c1ccccc1C,8,-4,7,3%,2,-4
Cc1cc(C)c2c(C)nn(-c3ccccc3)c2n1,1,3,1,-5%,37*,4
CC1CCCC(NC(=O)COC(=O)COc2ccc(Cl)cc2)C1C (stereo unspecified),-10,23,1,-13%,2,0
CCCCN1C(=O)C(O)(CC(=O)c2ccc(C(C)(C)C)cc2)c2ccccc21 (stereo unspecified),-49*,/,3,-9%,28,-5
Cc1cccc(NC(=O)CSCC(=O)Nc2cc(Cl)ccc2N2CCOCC2)c1,-7,-18,-1,8%,1,-8
O=C(CCN1CCN(C/C=C/c2ccccc2)CC1)Nc1ccccc1,5,-58*,4,-5%,3,-3
COc1cccc(/C=C2\SC(=S)N(CCC(=O)NNC(=O)c3ccccc3OC)C2=O)c1,-22,2,5,11%,4,/
COc1ccc(Cl)cc1N/C(N)=N/c1nc(C)cc(=O)[nH]1,-20,27,-9,-3%,1,-4
CCOC(=O)N1CCC2(CC1)OC(=O)C(C)=C2C(=O)NCc1cccc(OC)c1,6,/,-8,-2%,0,0
Cn1c(CCN2CCN(c3ccccn3)CC2)nc2cc(NC(=O)COc3ccccc3)ccc21,-17,-13,44*,7%,5,-5
Cc1ccc(-c2c(C#N)c(N)n3c(nc4ccccc43)c2C#N)cc1,-39*,6,8,0%,23,-15
